# Screens from PubChem BioAssay.
# GC-B act: GC-B (human) receptor activation; P20594; HEK293-GC-B cells, CNP EC30, cGMP TR-FRET; 0% at EC30 CNP, 100% saturating CNP; activation, % at 10 µM; hit rate 0.11% among 370,000; AID 1920062;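 active means activation at 10 µM reaching about 35% in either raw or pattern-adjusted values, limit read from the data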
# Target sequence (P20594 whole entry, looked up): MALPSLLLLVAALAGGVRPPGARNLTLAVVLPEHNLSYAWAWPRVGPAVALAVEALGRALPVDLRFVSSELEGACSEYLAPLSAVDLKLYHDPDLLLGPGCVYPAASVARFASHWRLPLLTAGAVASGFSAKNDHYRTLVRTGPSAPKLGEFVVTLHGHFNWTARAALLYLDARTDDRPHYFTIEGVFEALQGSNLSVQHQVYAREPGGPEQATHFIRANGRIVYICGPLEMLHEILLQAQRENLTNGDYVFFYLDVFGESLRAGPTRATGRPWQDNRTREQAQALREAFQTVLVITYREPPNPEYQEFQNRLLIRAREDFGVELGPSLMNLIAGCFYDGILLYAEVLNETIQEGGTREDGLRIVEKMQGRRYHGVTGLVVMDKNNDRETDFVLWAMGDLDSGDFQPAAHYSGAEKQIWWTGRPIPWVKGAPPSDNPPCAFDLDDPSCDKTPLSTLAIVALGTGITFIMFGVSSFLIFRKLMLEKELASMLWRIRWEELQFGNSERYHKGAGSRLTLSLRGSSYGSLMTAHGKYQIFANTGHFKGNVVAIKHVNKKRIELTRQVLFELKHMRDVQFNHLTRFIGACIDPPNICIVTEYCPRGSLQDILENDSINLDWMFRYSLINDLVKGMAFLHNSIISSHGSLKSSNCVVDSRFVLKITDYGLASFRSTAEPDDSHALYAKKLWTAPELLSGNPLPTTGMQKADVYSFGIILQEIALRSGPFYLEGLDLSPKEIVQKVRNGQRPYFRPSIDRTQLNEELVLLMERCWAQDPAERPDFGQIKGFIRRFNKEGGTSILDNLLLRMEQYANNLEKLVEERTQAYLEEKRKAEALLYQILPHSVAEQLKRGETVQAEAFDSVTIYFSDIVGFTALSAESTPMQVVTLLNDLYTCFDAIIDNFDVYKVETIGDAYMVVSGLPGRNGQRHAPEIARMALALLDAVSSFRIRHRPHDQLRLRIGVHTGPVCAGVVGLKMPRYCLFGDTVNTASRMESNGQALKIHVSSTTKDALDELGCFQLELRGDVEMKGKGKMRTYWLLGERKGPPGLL
# MsrA inhibitor: inhibits bovine methionine sulfoxide reductase A; inhibition, % at 15.5 µM; purified bovine MsrA, absorbance read-out; hit rate 0.75% among 360,000
# bovine MsrA act: activates bovine MsrA enzyme; purified bovine MsrA, absorbance read-out; activation, % at 10.6 µM; hit rate 0.3% among 360,000; in the data active means activation above about 7.5%
# GC-A act: GC-A (human) enzyme activation; hit rate 0.14% among 370,000; HEK293 GC-A cells, cGMP TR-FRET, EC30 ANP; 0% at EC30 ANP, 100% saturating ANP; activation, % at 10 µM; in the data active means activation above about 40%
# MsrA conf: confirmation of bovine MsrA inhibitors. shares compounds with MsrA inhibitor. purified bovine MsrA, absorbance read-out. inhibition, % at 15.5 µM. hit rate 41% among 2,300;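 further: coupled to thioredoxin reductase with NADPH and selenocystamine and DMSO as substrate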
# Numbers stand for hits; 0 = inactive; - = not tested or not shown. Compounds with a hit are over-represented: about 1.2% of the library has one in this group of screens. Unless noted, no stated cut-off is given here; in the data, active means inhibition above about 4.5%; inactive means the rest.
SMILES,GC-B act,MsrA inhibitor,bovine MsrA act,GC-A act,MsrA conf
CCN(CC)c1ccc(/C=N/NC(=O)Cc2nnc(NC(=O)Nc3ccccc3)s2)cc1,0,5.5,0,0,0
CCOC(=O)N/N=C/c1ccc(N(CC)CC)cc1O,0,6.1,0,0,6.3
CC1Cc2nc(SCC(=O)Nc3ccc4c(c3)OCO4)n(Cc3ccccc3)c(=O)c2S1 (configuration not stated),0,0,0,0,-
COc1ccc(-c2cc(C(F)F)n3ncc(C(=O)n4ccnc4C)c3n2)cc1,0,4.7,0,0,11.4
Cc1ccc(C)n1-n1c(C)nc2scc(-c3cccs3)c2c1=O,0,29,0,0,25
Cc1nnc(SCC(=O)N/N=C/c2cc(Cl)c(O)c(Cl)c2)s1,0,5.1,0,0,4.7
CN1c2ccccc2C(O)=C(C(=S)Nc2ccccc2)S1(=O)=O,0,5.3,0,0,6.1
O=C(N/N=C/c1ccc(N2CCOCC2)s1)c1ccc(NS(=O)(=O)c2cccs2)cc1,0,4.7,0,0,0
O=C(Nc1nc2ccccc2s1)c1ccc(N2CCCCC2)c([N+](=O)[O-])c1,0,4.7,0,0,0
CC(C)C[C@H](NC1(C(=O)NC2CCCCC2)CCN(C)CC1)C(=O)NCC(c1ccccc1)c1ccccc1,0,-,-,0,-
CC(C)CCNc1nc(N)c([N+](=O)[O-])c(NCCO)n1,0,4.9,0,0,5.1
COc1cc(/C=C/C(=O)Nc2ccc(C(C)=O)cc2)cc(OC)c1OC,0,0,0,0,-
CCN(CC)c1ccc(/C=N/NC(=O)CNC(=O)c2ccccn2)cc1,0,6.0,0,0,0
O=C(Nc1ccc(F)cc1F)c1cc(-c2ccc(Cl)cc2)nc2ccccc12,0,-,-,0,-
CCCN1C(=O)/C(=C/c2ccc(C)s2)NC1=S,0,0,0,0,-
Cc1ccc(-n2c(SCC(=O)Nc3ccc4c(c3)OCCO4)nnc2-c2ccccn2)cc1,0,-,-,0,-
O=[N+]([O-])c1cc(S(=O)(=O)Nc2ccccc2)ccc1NCc1ccccc1,0,0,0,0,-
Fc1ccccc1Nc1n[nH]c(=S)s1,0,0,0,0,-
COc1cc(/C=C/C(=O)Nc2ccncc2)cc(OC)c1OC,0,4.7,0,0,0
CCOC(=O)c1cc(C(=O)OCC)c(=O)[nH]c1N1CCCCC1,0,7.5,0,0,0
Cc1ncc(CO)c(CNc2ccc(-c3nc4ccccc4[nH]3)cc2)c1O,0,6.4,0,0,5.2
O=[N+]([O-])c1ccc(O)c(C=NNc2ccc(S(=O)(=O)O)cc2)c1,0,5.3,0,0,6.2
N#C/C(=C\c1cccc(O)c1)C(=O)Nc1ccc2c(c1)OCCO2,0,0,0,0,-
CCCC[C@H]1C2CC(OC(=O)Nc3ccc(Cl)cc3)C(C2)[C@H]2CCCCN21 (some centres not stated),0,-,-,0,-
O=[N+]([O-])c1ccc(O)c(C=Nc2cccc3ncccc23)c1,0,5.2,0,0,0
SMILES,GC-B act,MsrA inhibitor,bovine MsrA act,GC-A act,MsrA conf
O=C(OCCCN1CCC2(CCCCC2)C1=O)c1ccccc1,0,-,-,0,-
O=C(O)c1ccc2c(=O)n3c(nc2c1)/C(=C/c1ccc(F)cc1)CC3,0,5.5,0,0,0
CCN(CC)c1ccc(/C=N/O)cc1,0,0,0,0,-
CCOC(=O)N(C)[C@H]1C[C@H]2c3[nH]c4c(-c5cccc(C)c5)cccc4c3CCN2C[C@H]1[C@H](C)O,0,-,-,0,-
CCOC(=O)CNC(=O)CSc1nc(-c2ccc(OC)cc2)ns1,0,0,0,0,-
CCOC(=O)C1CCN(C(=O)c2c(C)oc3c2C(=O)c2ccccc2C3=O)CC1,0,9.3,0,0,13.7
Cc1ccc(C(=O)Nc2ccccc2-c2ccccc2)o1,0,0,0,0,-
O=C1CCCN1CCCN=c1c([N+](=O)[O-])nn(-c2ccc(Cl)cc2)n1O,0,0,0,0,-
O=C(O)CC1S/C(=N/N=C/c2ccc(-c3ccc(Cl)c([N+](=O)[O-])c3)o2)NC1=O (configuration not stated),0,5.4,0,0,0
CCCCOC(=O)Cn1c(=O)c2c(nc3n2CCCCN3c2ccc(C)cc2)n(C)c1=O,0,0,0,0,-
N#Cc1c2ccccc2nc2ccccc12,0,7.0,0,0,5.0
C=CCN1C(C(=O)OC)CN(Cc2cn(CCC3OCCO3)nn2)CCS1(=O)=O (configuration not stated),0,-,-,0,-
O=C(NCc1cccnc1)c1ccc(=O)oc1,0,8.3,0,0,8.4
Cc1ccc(Cn2cc(CN3[C@H](CC(C)C)COc4cc(Br)ccc4S3(=O)=O)nn2)cc1,0,-,-,0,-
COc1ccc(/C=C/C(=O)Nc2ccc(-n3nncc3-c3ccc(OC)c(OC)c3)cc2)cc1OC,0,5.1,0,0,0
O=Cc1cnc(N2CCCCC2)s1,0,5.0,0,0,6.9
COc1ccc2cc3cc(C(=O)NCCCN4CCOCC4)oc3nc2c1,0,6.6,0,0,0
CCOC(=O)CSC1=NC(=O)/C(=C\c2ccc(OC(C)=O)cc2)S1,0,5.4,0,0,0
COC(=O)c1cc2c(-c3ccccc3)cc3ccccn3c-2c1C(=O)OC,0,0,0,0,-
CNC(=O)c1[nH]nc2c1CCc1ccccc1-2,0,0,0,0,-
CC1S/C(=N/N=C/c2cccs2)NC1=O (configuration not stated),0,5.0,0,0,0
CN1c2ccccc2C(O)=C(C(=S)Nc2ccc(F)c(Cl)c2)S1(=O)=O,0,4.9,0,0,0
COCCNC(=O)/C(C#N)=C/c1ccc(C(=O)O)cc1,-,0,0,-,-
O=C(/C=C/c1ccccc1[N+](=O)[O-])Nc1ccc(S(=O)(=O)Nc2ncccn2)cc1,0,0,0,0,-
CNC(=O)C1CC(=O)N/C(=N/N=C(\C)c2cccs2)S1 (configuration not stated),-,6.1,0,-,4.7
SMILES,GC-B act,MsrA inhibitor,bovine MsrA act,GC-A act,MsrA conf
Cc1cc2nc(-c3ccc(SCc4ccc(C(=O)O)cc4)nc3)[nH]c2cc1C,0,5.5,0,0,0
Cc1cc(C)nc(Nc2ccc(N3CCOCC3)cc2)n1,0,0,0,0,-
COC(=O)C1=C(C)N(C)C(=NCc2ccc3c(c2)OCO3)NC1c1cccc(C(F)(F)F)c1 (configuration not stated),0,0,-,0,-
O=C(CSc1nnc(-c2ccccc2)n1-c1ccc(Cl)cc1)Nc1cccc2ccccc12,0,-,-,0,-
Cc1ccc(OC(=O)N(C)C[C@H]2OCc3cn(nn3)CCCC(=O)N([C@@H](C)CO)C[C@@H]2C)cc1,0,0,-,0,-
Cc1ccc(/C=N/NC(=O)c2c[nH]c3ccccc23)s1,0,0,0,0,-
O=C1C(=O)N(CCCN2CCOCC2)C(c2ccc([N+](=O)[O-])cc2)/C1=C(/O)c1ccc2c(c1)OCO2 (configuration not stated),0,5.7,0,0,0
O=C(Cn1c(-c2cncs2)nc2ccccc21)N1CCOCC1,0,-,-,0,-
CCCC1CCC2(CCCN2CCOC(=O)Nc2ccccc2C)CC1 (configuration not stated),0,-,-,0,-
CCOC(=O)CC[C@H]1CC[C@]2(CCCN(C(=O)c3ccccc3)C2)O1,0,-,-,0,-
